Test results: PubChem BioAssay (NCI)
About 83,000 compounds went through this panel and 20% of them were active in at least one assay; those are over-represented in the sample as a whole.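 Each cell line was grown in a 96-well plate and treated with one concentration of compound for 48 hours. Values below 10 were considered active.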 The source made the active and inactive calls.

Tested on: NCI-H23 lung
Assay: NCI-60 one-dose screen, 48 h (100 = growth as untreated, 0 = no growth, -100 = all killed)
Settings: 10 µM
Method: Growth inhibition of the NCI-H23 human Non-Small Cell Lung tumor cell line is measured as a screen for anti-cancer activity. Cells are grown in 96 well plates and exposed to the test compound for 48 hours. Compounds are tested at a single concentration, which is 10^-5 M for most compounds. The reported endpoint is percent growth (GI% or GIPRCNT), where numbers from 0 - 100% represent growth inhibition, and numbers from -100% - 0 represent cell death. For example, a value of 40 represents 60% growth inhibition. A value of 0 means no net growth occurred over the course of the experiment. A value of -40 indicates 40% of cells at the beginning of the experiment died by the end of the experiment. A value of -100 means all cells are dead at the end of the experiment.
NCI-60 Human Tumor Cell Lines Screen was performed using the standard one-dose NCI protocol, which is described in more detail at https://dtp.cancer.gov/discovery_development/nci-60/default.htm.
Compounds with GIPRCNT values below 10 were considered active. Activity score was based on GIPRCNT using the following formula: […]
Score is 0 for GIPRCNT values of 100 or above, 50 for GIPRCNT values of 0, and 100 for GIPRCNT values of -100.

SMILES	growth
CCOc1ccccc1/C=N/Nc1nc2ccccc2o1	91.8% (inactive)
COc1ccc(Oc2c(I)cc(CC(NC(C)=O)C(=O)O)cc2I)cc1 (stereo not given)	61.9% (inactive)
COc1cccc(/C=N/NC(=S)NC2CC3CCC2C3)c1O (stereo not given)	71% (inactive)
O=C1OC(=O)C2C1C1(Cl)C(Cl)=C(Cl)C2(Cl)C2C(=O)OC(=O)C21 (stereo not given)	101% (inactive)
CC(C)(C)c1cc(O)c(C(C)(C)C)cc1O	96.3% (inactive)
OCCN(CCO)C(=S)S	102% (inactive)
O=C(O)CCCC(=O)O	95.3% (inactive)
CC(=O)c1ccc2c(ccc3ccccc32)c1	102% (inactive)
CC(=O)Nc1cccc(Cl)c1C	103% (inactive)
CCN(CC)CCCC(C)Nc1ccnc(/C=C/c2ccc(Cl)cc2)c1 (stereo not given)	67.4% (inactive)
CCOC(=O)c1cc(/C=C/c2ccc(Cl)cc2Cl)on1	47.4% (inactive)
COc1cc(/C=C/C(=O)c2ccccc2)cc(OC)c1OC	78.1% (inactive)
Cc1ccccc1C1N=C2Oc3ccccc3C=C2C(=O)N1 (stereo not given)	48.7% (inactive)
O=S(=O)(O)c1ccc(Cl)c(Cl)c1	101% (inactive)
COc1cc(CN)ccc1O	99.4% (inactive)
CCc1nn(Cc2ccccc2)c2nc(C)c(CCc3ccccc3)c(Cl)c12	101% (inactive)
O=P(O)(O)OCC(O)CO (stereo not given)	107% (inactive)
O=C1NC(=O)C2C(=O)NC(=O)C1C21CCc2ccccc21 (stereo not given)	91.8% (inactive)
CCC(C)(O)c1ccc(C)cc1 (stereo not given)	103% (inactive)
Nc1ccc(N=Nc2ccc(O)cc2)c(N)n1	91.2% (inactive)

SMILES	growth
CCCNC(=O)c1ccc(S(N)(=O)=O)cc1	118% (inactive)
O/N=C/c1ccc(O)cc1O	105% (inactive)
NCCCN	112% (inactive)
CCOc1ccc(/C=N/N=C(N)N)cc1OCC	92% (inactive)
COC(=O)C(C)Oc1ccc(OC#N)cc1 (stereo not given)	95% (inactive)
O=C(O)c1cccc([N+](=O)[O-])c1	95% (inactive)
COc1cc(C(=O)NC(=S)Nc2ccc3ccccc3c2)cc(OC)c1OC	82.5% (inactive)
O=S(=O)(O)c1ccc(O)c2ccccc12	93.4% (inactive)
O=c1cc(-c2ccccc2)[nH]c2c1CCCC2	32.1% (inactive)
CCCC1(c2ccccc2)NC(=O)NC1=O (stereo not given)	110% (inactive)
Cc1c(C(=O)O)c(=O)n(-c2ccccc2)n1C	92% (inactive)
CC1CCC2C(C)(C)C3CC12CC1OC13C (stereo not given)	107% (inactive)
O=C(O)COCC(=O)O	105% (inactive)
NC(C(=O)O)c1ccc([N+](=O)[O-])cc1 (stereo not given)	105% (inactive)
COc1cc(C2c3cc4c(cc3C3OC(=O)C2C3CO)OCO4)cc(OC)c1OC (stereo not given)	14.7% (inactive)
CSc1[nH]c(=O)ncc1F	101% (inactive)
C/C(=N\O)C1(O)CCCCC1	99.5% (inactive)
O=[N+]([O-])c1ccc(-c2ncc(-c3ccc(Br)cc3)o2)cc1	93.7% (inactive)
CC1(C(=O)O)NC(C(=O)O)Cc2c1[nH]c1ccccc21 (stereo not given)	101% (inactive)
S=c1nn[nH]c2ccccc12	99.6% (inactive)
